# ± gives the standard deviation of the averaged measurements. The full data set covers some 5,400 targets. This sample favours those with the largest changes.
# Molecular target: T1, PINX1 (UniProt Q96BK5)
# T1 sequence (whole entry): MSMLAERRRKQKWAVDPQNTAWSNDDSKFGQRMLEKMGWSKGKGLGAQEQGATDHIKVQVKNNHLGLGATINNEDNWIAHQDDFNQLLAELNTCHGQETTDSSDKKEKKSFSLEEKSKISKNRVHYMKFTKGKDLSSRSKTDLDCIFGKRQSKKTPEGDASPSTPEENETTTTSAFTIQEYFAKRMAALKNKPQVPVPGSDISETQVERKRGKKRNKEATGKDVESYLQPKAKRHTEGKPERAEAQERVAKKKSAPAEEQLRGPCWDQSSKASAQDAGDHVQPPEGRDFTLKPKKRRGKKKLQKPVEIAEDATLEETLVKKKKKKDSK
# Test: NP40-soluble protein abundance relative to vehicle (solubility fold change) (ratio); higher = more soluble protein in presence of GTP
# Experimental: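 Solubility proteome profiling in Jurkat crude lysate. Lysate was treated with Mg-GTP (0.1-10 mM) for 10 min at room temperature and 3 min at 37 °C, then solubilised with 0.8% NP40 and benzonase, followed by ultracentrifugation. Proteins were quantified by TMT10 LC-MS/MS; the value is the NP40-soluble abundance relative to the NP40-processed vehicle, from 3 independent experiments.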
structure (smiles),measurement,setting,value
Nc1nc2c(ncn2[C@@H]2O[C@H](COP(=O)(O)OP(=O)(O)OP(=O)(O)O)[C@@H](O)[C@H]2O)c(=O)[nH]1 [guanosine triphosphate],NP40-soluble protein abundance,concentration: 0.1mM,1.22 ± 0.065
same,NP40-soluble protein abundance,concentration: 0.5mM,1.28 ± 0.074
same,NP40-soluble protein abundance,concentration: 1mM,1.45 ± 0.033
same,NP40-soluble protein abundance,concentration: 2mM,1.64 ± 0.093
same,NP40-soluble protein abundance,concentration: 4mM,1.96 ± 0.15
same,NP40-soluble protein abundance,concentration: 6mM,2.01 ± 0.21
same,NP40-soluble protein abundance,concentration: 8mM,2.36 ± 0.13
same,NP40-soluble protein abundance,concentration: 10mM,2.62 ± 0.26

# From the supplement of paper PMC6411743
